Assay [1] is described as follows: Quantitative High-Throughput drug screen in 47 multiple myeloma cell lines against the NCATS MIPE library collection: JIM3_ECACC cell viability assay (AID 1918963; further: nearly all actives have a fitted effect of over 35% in size). The method, boiled down: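 CellTiter-Glo luminescence (ATP) after 48 h compound exposure, 37C/5% CO2; 500 cells/well; MIPE 4.0 approved/investigational drugs pinned in; DMSO = 100%, media only = 0% viability.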

A short description of assay [2]: Quantitative High-Throughput drug screen in 47 multiple myeloma cell lines against the NCATS MIPE library collection: JIM1_ECACC cell viability assay (AID 1918964). The procedure, abridged: (§1)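 Steps: seed 500 cells per well; pin-transfer MIPE 4.0 library; incubate 48 h at 37C, 5% CO2, humidified; add CellTiter-Glo, 5 min room temperature; read luminescence.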
Assay [3] is described as follows: Quantitative High-Throughput drug screen in 47 multiple myeloma cell lines against the NCATS MIPE library collection: INA6_PLB cell viability assay (AID 1918965; further: nearly all actives have a fitted effect of over 55% in size). The procedure, abridged:
(§2)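 Myeloma cells (500 per well) were exposed to MIPE 4.0 compounds by pin transfer and incubated 48 hours at 37C, 5% CO2. Viability was read as ATP by CellTiter-Glo luminescence, normalised to DMSO (100%) and media-only (0%) wells.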

A short description of assay [4]: Quantitative High-Throughput drug screen in 47 multiple myeloma cell lines against the NCATS MIPE library collection: JJN3_DSMZ cell viability assay (AID 1918966; further: nearly all actives have a fitted effect of over 50% in size). The method, boiled down: as §1
Assay [5] can be described thus: Quantitative High-Throughput drug screen in 47 multiple myeloma cell lines against the NCATS MIPE library collection: H1112_PLB cell viability assay (AID 1918967; further: nearly all actives have a fitted effect of over 30% in size). The procedure, abridged:
as §1

Assay [6] is described as follows: Quantitative High-Throughput drug screen in 47 multiple myeloma cell lines against the NCATS MIPE library collection: Karpas25_ECACC cell viability assay (AID 1918968; further: nearly all actives have a fitted effect of over 35% in size). The method, boiled down:
as §1

Assay [7] in a line: Quantitative High-Throughput drug screen in 47 multiple myeloma cell lines against the NCATS MIPE library collection: KMS12BM_JCRB cell viability assay (AID 1918971). Further: nearly all actives have a fitted effect of over 35% in size. The method, boiled down:
as §1

Assay [8] in a line: Quantitative High-Throughput drug screen in 47 multiple myeloma cell lines against the NCATS MIPE library collection: KMS27_JCRB cell viability assay (AID 1918970). Further: nearly all actives have a fitted effect of over 30% in size. Conditions: KMS27 myeloma cells, CellTiter-Glo ATP viability, 48 h; viability (% of DMSO): at 45.8 µM (top of the series). The procedure, abridged: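 KMS27_JCRB myeloma cells, 500 per well, exposed 48 h at 37 C, 5% CO2 to MIPE 4.0 compounds. Viability from ATP by CellTiter-Glo luminescence, normalized to DMSO (100%) and medium-only (0%) wells.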

The nature of assay [9]: Quantitative High-Throughput drug screen in 47 multiple myeloma cell lines against the NCATS MIPE library collection: KMS12PE_JCRB cell viability assay (AID 1918972). Further: nearly all actives have a fitted effect of over 30% in size. The method, boiled down:
as §2

SMILES strings stand for the structures. Inconclusive results are not listed. Active and inactive are the calls of the source. The call rests on the fitted dose curve; in most records, active means well fitted curve in the direction sought with a large enough effect; inconclusive means small, poorly fitted or top-dose-only effect, or another doubt; inactive means no such curve, though single readings can be large; an effect the other way counts as inactive or inconclusive.
Potency means the concentration at half of the fitted maximal effect.

Turning to `CCc1cccc(CC)c1NC(=O)N1Cc2[nH]nc(NC(=O)c3ccc(N4CCN(C)CC4)cc3)c2C1`, the Potency is 4.69 µM (active) in assay [1]; 4.69 µM (active) in [3]; 1.66 µM (active) in assay [4]; 20.9 µM (active) in [5]; 13.2 µM (active) in assay [6]; 18.7 µM (active) in assay [7]. For the same compound, the Potency entry in assay [2] was “inactive”.
With `O=C(O)C1=NC(C(=O)O)CC(C=CN2c3cc(O)c(OC4OC(CO)C(O)C(O)C4O)cc3CC2C(=O)O)=C1` (configuration not stated), the Potency result in assay [1], in [2], in assay [3], in assay [5], in assay [6] and in assay [8] was “inactive” each time. In addition, the Potency entry in assay [9] is “inactive”.
`CCCCCCCCCCCCCC(=O)N[C@H](CO)[C@H](O)c1ccc([N+](=O)[O-])cc1`: the Potency was 26.4 µM (active) in assay [1]; 14.8 µM (active) in [2]; 23.5 µM (active) in assay [3]; 18.7 µM (active) in assay [4]; 18.7 µM (active) in assay [6]; 14.8 µM (active) in assay [8]. For the same compound, the values for the Potency in [7] and in assay [9] were 23.5 µM (active) and 8.33 µM (active), respectively.
Regarding `COc1ccc(-c2cc(=O)c3c(O)cc(O[C@@H]4O[C@H](CO[C@@H]5O[C@@H](C)[C@H](O)[C@@H](O)[C@@H]5O)[C@@H](O)[C@H](O)[C@@H]4O)cc3o2)cc1O`, the Potency is 16.6 µM (active) in [1], 26.4 µM (active) in assay [3], 13.2 µM (active) in [5] and 11.8 µM (active) in assay [6]. Besides, the Potency entry in [2], in assay [8] and in [9] was “inactive” each time.
Regarding `CCC(=C(CC)c1ccc(O)cc1)c1ccc(O)cc1`, the Potency entry in assay [1] is “inactive”. Besides, the Potency in [2] was 16.6 µM (active); in assay [4], 9.35 µM (active); in [5], 18.7 µM (active); in assay [7], 13.2 µM (active); in [9], 13.2 µM (active).
For the compound `CCNC(=O)CCCC=CC[C@@H]1[C@H](C=CC(O)CCc2ccccc2)[C@@H](O)C[C@@H]1O` (some centres not stated), the Potency entry in [1], in assay [2], in assay [3], in assay [5], in assay [6] and in assay [8] was “inactive” throughout. In assay [9], the Potency entry is “inactive”. Further, the Potency in assay [7] was 7.43 µM (active).
With `C[C@@H]1C[C@H]2[C@@H]3CCC4=CC(=O)C=C[C@]4(C)[C@@]3(F)[C@@H](O)C[C@]2(C)[C@@]1(O)C(=O)CO`, the Potency entry in assay [1], in assay [2], in assay [3], in assay [4], in [5] and in assay [8] was “inactive” in each case. The Potency result in [9] is “inactive”. Moreover, the Potency in assay [6] was 0.0526 µM (active).
Turning to `CN(C)S(=O)(=O)c1ccc2c(c1)C(=Cc1cc3c([nH]1)CCCC3)C(=O)N2`, the Potency in [1] was 11.8 µM (active); in assay [3] it was 3.72 µM (active); in [4], 4.69 µM (active); in [6] it was 16.6 µM (active); in assay [8] it was 3.32 µM (active); in assay [7] it was 8.33 µM (active).
Consider `O=C(CO)N1CCC(c2[nH]nc(-c3ccc(Cl)cc3)c2-c2ccncn2)CC1`, for which the Potency result in assay [1], in assay [5], in [6], in assay [8] and in [9] was “inactive” throughout. In addition, the Potency in assay [3] was 11.8 µM (active); in [4] it was 1.66 µM (active); in assay [7], 0.935 µM (active).
Consider `CN1C(=O)C(Cc2c[nH]c3ccccc23)NC1=S` (configuration not stated), for which the Potency result in assay [1], in [3], in assay [4], in assay [5] and in assay [8] was “inactive” in each case. Besides, the Potency in [6] and in [7] was 13.2 µM (active) throughout.
Take `CN1CC(=O)NC1=NC(=O)Nc1cccc(Cl)c1`: the Potency is 13.2 µM (active) in [1]; 14.8 µM (active) in assay [3]; 8.33 µM (active) in [4]; 16.6 µM (active) in [5]; 5.26 µM (active) in [6]. Moreover, the Potency result in assay [9] is “inactive”.
In the case of `CCCCn1c(=O)n(Cc2ccccc2F)c(=O)c2[nH]c(Cc3ccc(NC(C)=O)cc3)nc21`, the Potency was 23.5 µM (active) in assay [1] and 0.0042 µM (active) in assay [2]. Further, the Potency result in assay [5], in [8] and in assay [9] was “inactive” throughout.
As for `Cc1cc(OCCCS(C)(=O)=O)cc(C)c1-c1cccc(COc2ccc3c(c2)OC[C@H]3CC(=O)O)c1`, the Potency in [1] is 14.8 µM (active); in [4] it was 11.8 µM (active); in [5], 20.9 µM (active); in assay [7], 13.2 µM (active); in assay [9], 5.26 µM (active). In addition, the Potency entry in assay [2] is “inactive”.
As to `CC(=O)O[C@]1(C(C)=O)CC[C@H]2[C@@H]3C=C(Cl)C4=CC(=O)[C@@H]5C[C@H]5[C@]4(C)[C@@H]3CC[C@@]21C`, the Potency in assay [1] was 23.5 µM (active); in [3] it was 14.8 µM (active); in assay [5], 9.35 µM (active); in assay [6] it was 9.35 µM (active); in assay [8], 18.7 µM (active).
With `C=CC[N+]1([C@H]2C[C@H]3[C@@H]4CC[C@H]5C[C@H](O)[C@@H](N6CCOCC6)C[C@]5(C)[C@@H]4CC[C@]3(C)[C@H]2OC(C)=O)CCCC1`, the Potency result in assay [1], in assay [3], in [5], in assay [8], in assay [7] and in assay [9] was “inactive” each time. For the same compound, the Potency in [4] is 0.0053 µM (active).
As for `CC1=C(CC(=O)O)c2cc(F)ccc2C1=Cc1ccc(S(C)=O)cc1` (configuration not stated), the Potency in assay [1] was 13.2 µM (active); in assay [3] it was 18.7 µM (active); in assay [4], 10.5 µM (active).
On to `CS(=O)(=O)c1ccc(C2=C(c3ccccc3)C(=O)OC2)cc1`, for which the Potency result in assay [1], in assay [3], in assay [5], in assay [6], in assay [8] and in assay [7] was “inactive” each time.
As for `O=C1CCCC(=O)C1C(=O)c1ccc(C(F)(F)F)cc1[N+](=O)[O-]`, the Potency result in assay [1], in [3], in assay [4], in assay [5], in assay [6] and in assay [8] was “inactive” each time. For the same compound, the Potency result in assay [9] was “inactive”. The Potency in assay [7] is 0.166 µM (active).
For `Cc1ccc2c(c1)c1c(n2CCc2ccc(C)nc2)CCN(C)C1`, the Potency entry in assay [1], in [2], in assay [5] and in assay [8] was “inactive” each time.

The values are drawn from PubChem BioAssay (NCATS).
